About 83,000 compounds went through this panel and 20% of them were active in at least one assay; those are over-represented in the sample as a whole.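 48-hour exposure, single concentration, 96-well plates; percent growth endpoint where 0 means no net growth. Active: below 10.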 Unmarked numbers belong to inactive results. Active and inactive are the calls of the source.
Experiments:
Assay in all cases: NCI-60 one-dose screen, 48 h (100 = growth as untreated, 0 = no growth, -100 = all killed)
Conditions in all cases: 10 µM
HCT-15 colon = tested on: HCT-15 colon
HT29 colon = tested on: HT29 colon
SNB-75 CNS = tested on: SNB-75 CNS
SNB-19 CNS = tested on: SNB-19 CNS
PC-3 prostate = tested on: PC-3 prostate
SK-MEL-5 melanoma = tested on: SK-MEL-5 melanoma
UACC-62 melanoma = tested on: UACC-62 melanoma
LOX IMVI melanoma = tested on: LOX IMVI melanoma
SK-MEL-28 melanoma = tested on: SK-MEL-28 melanoma
SK-MEL-2 melanoma = tested on: SK-MEL-2 melanoma
SN12C renal = tested on: SN12C renal
UO-31 renal = tested on: UO-31 renal
TK-10 renal = tested on: TK-10 renal
ACHN renal = tested on: ACHN renal
CAKI-1 renal = tested on: CAKI-1 renal
A498 renal = tested on: A498 renal
CCRF-CEM leukemia = tested on: CCRF-CEM leukemia
MOLT-4 leukemia = tested on: MOLT-4 leukemia
EKVX NSCLC = tested on: EKVX NSCLC
U251 CNS = tested on: U251 CNS

SMILES	growth (HCT-15 colon)	growth (HT29 colon)	growth (SNB-75 CNS)	growth (SNB-19 CNS)	growth (PC-3 prostate)	growth (SK-MEL-5 melanoma)	growth (UACC-62 melanoma)	growth (LOX IMVI melanoma)	growth (SK-MEL-28 melanoma)	growth (SK-MEL-2 melanoma)	growth (SN12C renal)	growth (UO-31 renal)	growth (TK-10 renal)	growth (ACHN renal)	growth (CAKI-1 renal)	growth (A498 renal)	growth (CCRF-CEM leukemia)	growth (MOLT-4 leukemia)	growth (EKVX NSCLC)	growth (U251 CNS)
CS(=O)(=O)Nc1ccc(Nc2c3ccccc3nc3cc(Cl)ccc23)cc1	39.6%	22.4%	30.9%	44.7%	33.8%	18.6%	36.8%	19.5%	72.6%	74.1%	13.9%	0.84% (active)	55%	9.36% (active)	6.38% (active)	48.5%	7.94% (active)	-5.91% (active)	–	–
CCOC(=O)[C@@H]1[C@H](c2ccccc2)[C@H]([N+](=O)[O-])[C@H](c2cn(-c3ccccc3)nc2C)N1Cc1ccccc1	43%	76.4%	81.5%	77.7%	46%	76.3%	60.9%	65.6%	85.4%	85.5%	88.8%	71.7%	106%	73.9%	69%	97.6%	59.8%	51.7%	–	–
CC(=O)OC1Oc2ccccc2-c2oc(=O)c(-c3cc(=O)oc4cc(O)ccc34)cc21 (stereo unspecified)	80.8%	86.9%	76%	95%	75.9%	80.1%	84.9%	83.8%	111%	87.3%	95.6%	–	82.5%	85.8%	93.7%	54.8%	32.1%	42.8%	86.6%	–
COc1ccc(-c2nc3sc(-c4ccccc4)c(-c4ccccc4)n3c2/C=C/c2ccc(F)cc2)cc1	91.4%	94.7%	72.3%	108%	61.6%	99.6%	82.8%	87.1%	109%	89.3%	86.7%	82.7%	115%	78.9%	67%	108%	88.1%	74.8%	–	–
COc1cc(Cn2c(-c3ccccc3)c(Cl)c3c2-c2oncc2CC3)cc(OC)c1	80.8%	56.1%	–	85.3%	60.8%	109%	55.4%	73.8%	92.3%	75.3%	92%	-7.99% (active)	104%	69.2%	47.3%	26.5%	9.93% (active)	5.45% (active)	90.6%	37.3%
COc1ccc(C(=O)/C=C/c2cc(-c3ccc(OC)c(OC)c3)n[nH]2)cc1OC	-68.1% (active)	-61.1% (active)	-0.863% (active)	2.04% (active)	-36.2% (active)	4.15% (active)	16.3%	-86.8% (active)	-65.5% (active)	42.7%	-31.7% (active)	-95% (active)	-20.7% (active)	-70.9% (active)	-24.4% (active)	-40.7% (active)	3.32% (active)	1.44% (active)	–	–
C=CCOc1ccc2c(c1)CC[C@@H]1[C@@H]2CC[C@]2(C)C(=O)/C(=N/O)C[C@@H]12	41.6%	2.91% (active)	18.9%	69.5%	42.1%	77.4%	93.5%	42.3%	106%	54.6%	39.3%	27.6%	9.46% (active)	30.4%	10.7%	50.2%	–	-31.7% (active)	–	–
Cc1ccc(C)c(S(=O)(=O)NC2c3ccccc3Oc3ccccc32)c1	94%	88.8%	91%	102%	89%	101%	95.1%	94.1%	106%	101%	–	81.4%	90.7%	82.3%	88.7%	90.9%	73.7%	89.3%	100%	–
COc1ccccc1NC1=C(N2CCCCC2)C(=O)c2ccccc2C1=O	86.1%	70.6%	71.1%	90.2%	33.5%	69%	81.4%	86.8%	96.1%	98.2%	84.6%	75.3%	96.2%	88%	85.8%	39.4%	72.5%	58.8%	–	–
Cc1[nH]nc2c(=S)[nH]c(=O)[nH]c12	103%	108%	–	101%	97.1%	94.4%	88.5%	99.9%	–	109%	105%	93.4%	108%	104%	101%	100%	97.8%	105%	–	100%
COc1cccc2c1C(=O)c1c(O)c3c(c(O)c1C2=O)C[C@@](O)(C(=O)COC(=O)c1ccccc1)C[C@@H]3OC1CC(N)C(O)C(C)O1 (stereo partly specified)	-72% (active)	-95.1% (active)	–	-75.4% (active)	-95.6% (active)	-97.2% (active)	-97% (active)	-87.1% (active)	-88.9% (active)	-92% (active)	-86% (active)	-93.1% (active)	-79.8% (active)	-95.6% (active)	-89.3% (active)	-66.2% (active)	-54% (active)	-66% (active)	–	-95.4% (active)
COc1ccccc1CNCCCN1C(=O)c2ccc3c4c(ccc(c24)C1=O)C(=O)N(CCCNCCNCCCN)C3=O	90%	6.6% (active)	–	10.3%	42.1%	-31.7% (active)	23.5%	6.84% (active)	–	24.9%	1.16% (active)	77.3%	60.6%	51.5%	87.8%	60.9%	–	1.36% (active)	37.9%	-1.05% (active)
CCSc1nc2c([nH]1)c(=O)n(C)c(=S)n2C	105%	109%	–	109%	101%	119%	105%	96.9%	128%	111%	107%	98.2%	101%	102%	100%	108%	100%	108%	95.5%	–
O=[N+]([O-])c1cc2ncccc2c2ncccc12	71.9%	102%	–	96%	77.8%	72.1%	76.4%	45.5%	92%	84.9%	87.2%	52.1%	–	65.3%	84.2%	111%	74.9%	61.4%	–	102%
COc1ccc(C(=O)c2sc3nc(-c4cccs4)ccc3c2N)cc1OC	37.4%	14%	–	71.7%	39%	24.3%	59%	55%	59.2%	15.7%	62%	45.6%	49.4%	64.7%	62%	39.4%	34.5%	23.3%	–	59%
O=C(N/N=C/c1ccccc1O)c1ccccc1	23.9%	45.5%	–	56%	37.8%	13.3%	13.8%	5.3% (active)	73.5%	-3.08% (active)	47.2%	12.2%	46%	13%	7.12% (active)	71.4%	-28.1% (active)	14.7%	21.7%	–
Fc1cc(-c2ncc(-c3cc(F)c(F)c(F)c3)c(NC3CCCCCC3)n2)cc(F)c1F	97%	115%	–	99.7%	90.6%	98.1%	89.4%	102%	98.4%	111%	87.9%	88.8%	–	106%	87.6%	96.8%	–	102%	–	83.4%

Source: PubChem BioAssay (NCI)
